Source: PubChem
Rac1 wt GTP bind: human Rac1 wildtype GTP binding, inhibitors and activators. P63000. GST-Rac1 beads, fluorescent GTP binding, flow cytometry; actives lie on both sides; 0 = cold GTP competed, 100 = untreated. GTP binding activity (% of control), % at 10 µM. 0.27% of 190,000 active. AID 757;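 active means GTP binding activity at least 20 points away from the 100% control level, either lower or higher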
Rac1 act GTP bind: alters GTP binding to activated mutant human Rac1; P63000; GST-Rac1 activated beads, fluorescent GTP binding, flow cytometry; actives lie on both sides; 100% means binding = to untreated wells; percent activity (GTP binding), % at 10 µM; 0.11% of 190,000 active; AID 764;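 active means GTP binding at least 20 percentage points away from the 100% baseline, in either direction, so actives lie on both sides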
Rab2A wt mod: changes GTP binding to wildtype dog Rab2A, up or down; GST-Rab2 wt beads, Bodipy-GTP binding, flow cytometry; GTP binding activity, % at 10 µM; 0.19% of 190,000 active; P61105;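 active means GTP binding activity at least 20 points away from 100%, either lowered or raised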
Rab7 wt modul: dog Rab7 wildtype GTP binding, inhibitors and activators | GST-Rab7 beads, fluorescent GTP binding, flow cytometry; actives lie on both sides; untreated = 100%, excess cold GTP = 0% | 0.055% of 190,000 active | GTP binding activity (percent of control), % at 10 µM;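 active means fluorescent GTP binding to Rab7 beads changed by at least 20 points from the 100% baseline, either direction, mostly lower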;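 further: median green fluorescence of bound Bodipy-FL-GTP per Rab7 bead population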
Cdc42 wt GTP: changes GTP binding to wildtype human Cdc42 | P60953 | GST-Cdc42 beads, Bodipy-GTP binding, flow cytometry; actives lie on both sides | percent activity (GTP binding), % at 10 µM | 0.2% of 190,000 active;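 active means percent activity GTP binding at least 20 points away from the 100% baseline, either down as inhibitor or up as activator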;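 further: median bead fluorescence of bound Bodipy-FL-GTP at 100 nM; below 100% means less GTP binding so inhibitor and above means activator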
Target sequence (P60953 whole entry, looked up): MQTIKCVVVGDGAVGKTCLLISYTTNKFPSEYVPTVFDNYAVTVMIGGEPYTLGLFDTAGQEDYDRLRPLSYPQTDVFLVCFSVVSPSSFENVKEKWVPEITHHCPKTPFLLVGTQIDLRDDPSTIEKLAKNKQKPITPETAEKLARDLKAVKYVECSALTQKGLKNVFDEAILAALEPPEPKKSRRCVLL
HRas wt GTP bind: human HRas wildtype GTP binding, change in either direction; P01112; GST-Ras wt beads, Bodipy-FL-GTP binding, flow cytometry; actives lie on both sides; GTP binding activity, % at 10 µM; 0.14% of 190,000 active;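 active means GTP binding activity at least 20% away from the 100% baseline, either lowered as inhibitor or raised as activator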
Target sequence (P01112 whole entry, looked up): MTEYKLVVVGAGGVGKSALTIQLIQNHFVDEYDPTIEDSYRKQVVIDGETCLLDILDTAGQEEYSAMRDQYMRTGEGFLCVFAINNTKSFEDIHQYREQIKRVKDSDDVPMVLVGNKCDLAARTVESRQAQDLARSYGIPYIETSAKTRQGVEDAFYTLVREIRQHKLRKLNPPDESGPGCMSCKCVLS
Numbers stand for hits; [ ] = another dose, or the depositor's remark. This is a sample that favours compounds with a hit; in the whole collection about 0.38% have one here.

How did COc1ccc2o/c(=N/NC(=O)c3cccs3)c(C(N)=O)cc2c1 do in these assays?
Rac1 wt GTP bind: 57.0; Rac1 act GTP bind: inactive; Rab2A wt mod: 61.0; Rab7 wt modul: inactive; Cdc42 wt GTP: 60.0; HRas wt GTP bind: 61.0

Results for CCOc1cc(/C=N/Nc2nc(N3CCCCC3)nc(N3CCCCC3)n2)ccc1OC(=O)c1ccco1 ?
Rac1 wt GTP bind: inactive; Rac1 act GTP bind: inactive; Rab2A wt mod: inactive; Rab7 wt modul: inactive; Cdc42 wt GTP: inactive; HRas wt GTP bind: inactive

Results for COC(=O)c1ccccc1NC(=O)Cc1nc(-c2ccccc2)sc1-c1ccc(C)cc1 ?
Rac1 wt GTP bind: inactive; Rac1 act GTP bind: inactive; Rab2A wt mod: inactive; Rab7 wt modul: inactive; Cdc42 wt GTP: inactive; HRas wt GTP bind: inactive

What do the screens show for `Cc1ccc(NC(=O)Nc2ccnc(-c3cccnc3)n2)cc1`?
Rac1 wt GTP bind: inactive; Rac1 act GTP bind: inactive; Rab2A wt mod: 64.0; Rab7 wt modul: inactive; Cdc42 wt GTP: 65.0; HRas wt GTP bind: 67.0

How did N#Cc1c(Nc2ccccc2)c(/C=N/NCCO)c[nH]c1=O do in these assays?
Rac1 wt GTP bind: inactive; Rac1 act GTP bind: inactive; Rab2A wt mod: inactive; Rab7 wt modul: inactive; Cdc42 wt GTP: inactive; HRas wt GTP bind: inactive

What do the screens show for `COc1cc(SC#N)ccc1N=Cc1c(C)[nH]n(-c2ccc(C)c(C)c2)c1=O`?
Rac1 wt GTP bind: 78.0; Rac1 act GTP bind: inactive; Rab2A wt mod: 79.0; Rab7 wt modul: inactive; Cdc42 wt GTP: inactive; HRas wt GTP bind: inactive

What do the screens show for `Cc1ccc(S(=O)(=O)N(C)C)cc1NC(=O)COC(=O)c1ccc(Cl)cc1`?
Rac1 wt GTP bind: 144[activator]; Rac1 act GTP bind: inactive; Rab2A wt mod: inactive; Rab7 wt modul: inactive; Cdc42 wt GTP: inactive; HRas wt GTP bind: inactive

How did Cc1cccc(/C=N/N(CCO)C2=NS(=O)(=O)c3ccccc32)c1 do in these assays?
Rac1 wt GTP bind: 68.0; Rac1 act GTP bind: inactive; Rab2A wt mod: inactive; Rab7 wt modul: inactive; Cdc42 wt GTP: inactive; HRas wt GTP bind: inactive

Results for c1ccc(CN(Cc2ccccc2)c2nn[nH]n2)cc1 ?
Rac1 wt GTP bind: inactive; Rac1 act GTP bind: inactive; Rab2A wt mod: inactive; Rab7 wt modul: inactive; Cdc42 wt GTP: inactive; HRas wt GTP bind: inactive

Results for O=C(C(Cc1ccccc1)N1C(=O)C2C3C=CC(C3)C2C1=O)N1CCCCCC1 (configuration not stated) ?
Rac1 wt GTP bind: inactive; Rac1 act GTP bind: inactive; Rab2A wt mod: inactive; Rab7 wt modul: inactive; Cdc42 wt GTP: inactive; HRas wt GTP bind: inactive

Results for O=c1[nH]c(=O)c2nnc(N/N=C\c3ccc(O)cc3)nc2[nH]1 ?
Rac1 wt GTP bind: 54; Rac1 act GTP bind: 74; Rab2A wt mod: 59; Rab7 wt modul: inactive; Cdc42 wt GTP: 60; HRas wt GTP bind: 63

How did O=C1C(Cc2cccc([N+](=O)[O-])c2)SC(=Nc2ccccc2)N1c1ccccc1 (configuration not stated) do in these assays?
Rac1 wt GTP bind: inactive; Rac1 act GTP bind: inactive; Rab2A wt mod: inactive; Rab7 wt modul: inactive; Cdc42 wt GTP: inactive; HRas wt GTP bind: inactive

Results for COc1ccc(OCc2nc3c4cc(OC)c(OC)cc4nc(=S)n3[nH]2)cc1 ?
Rac1 wt GTP bind: 77.0; Rac1 act GTP bind: inactive; Rab2A wt mod: inactive; Rab7 wt modul: inactive; Cdc42 wt GTP: inactive; HRas wt GTP bind: inactive

Results for COc1ccc(/C=N/NC(=O)c2ccncc2)cc1Cn1nc([N+](=O)[O-])c(Br)c1C ?
Rac1 wt GTP bind: 76.0; Rac1 act GTP bind: inactive; Rab2A wt mod: 68.0; Rab7 wt modul: inactive; Cdc42 wt GTP: 65.0; HRas wt GTP bind: 74.0

What do the screens show for `CCn1cc(C(=O)O)c(=O)c2cc(F)c(N/N=C/c3ccccc3)cc21`?
Rac1 wt GTP bind: 76; Rac1 act GTP bind: inactive; Rab2A wt mod: inactive; Rab7 wt modul: inactive; Cdc42 wt GTP: inactive; HRas wt GTP bind: inactive

How did Cc1cc(CNC(=O)c2ccc(C)c([N+](=O)[O-])c2)c2ccccc2n1 do in these assays?
Rac1 wt GTP bind: inactive; Rac1 act GTP bind: inactive; Rab2A wt mod: inactive; Rab7 wt modul: inactive; Cdc42 wt GTP: inactive; HRas wt GTP bind: inactive

How did Cc1ccccc1NC(=O)c1cc2c(C)nc3ccccc3c2o1 do in these assays?
Rac1 wt GTP bind: inactive; Rac1 act GTP bind: inactive; Rab2A wt mod: inactive; Rab7 wt modul: inactive; Cdc42 wt GTP: inactive; HRas wt GTP bind: inactive
